# HEK293 tox: cytotoxicity counter-screen for GLP-1 receptor inverse agonists. HEK293 cAMP-luciferase reporter cells, luminescence, 24 h. Potency, µM (doses to about 38.3 µM), without a hit: top-dose activity change, negative = inhibition, most hits filed as inhibitors. 410,000 compounds, 0.13% hits;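 also: loss of luciferase light is scored as toxicity; % is scaled to controls: 0 for no effect and ±100 for the full control effect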
#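 To flag toxic compounds, the library was rerun on cells for 24 hr at 37 deg C and 5% CO2. Viability-linked luminescence was captured 12 min after adding luciferase detection reagent.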
# IDH1 R132H inh: inhibitors of human mutant IDH1 R132H; O75874; IDH1-R132H enzyme, NADPH consumption, diaphorase/resazurin fluorescence; Potency, µM (top dose mostly 76.6 µM), for the others: at the top dose activity change, negative = inhibition, usual class: inhibitors; 390,000 compounds, 0.093% hits; also: % is scaled to controls: 0 for no effect and ±100 for the full control effect; nearly all actives have a fitted effect of over 65% in size
# Target sequence (O75874 whole entry R132H, stated change not applied): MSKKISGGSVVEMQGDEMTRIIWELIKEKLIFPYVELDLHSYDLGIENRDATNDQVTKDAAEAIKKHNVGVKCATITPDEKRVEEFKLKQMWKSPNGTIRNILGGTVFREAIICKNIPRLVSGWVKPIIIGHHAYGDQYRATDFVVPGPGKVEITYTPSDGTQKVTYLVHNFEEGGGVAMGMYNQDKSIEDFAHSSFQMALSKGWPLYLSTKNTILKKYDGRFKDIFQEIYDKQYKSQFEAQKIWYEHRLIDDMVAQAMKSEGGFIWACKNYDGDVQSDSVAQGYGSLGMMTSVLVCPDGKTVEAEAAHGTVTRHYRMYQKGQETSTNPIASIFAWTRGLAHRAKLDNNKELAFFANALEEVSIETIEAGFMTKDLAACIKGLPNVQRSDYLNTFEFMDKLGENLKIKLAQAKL
#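 IDH1-R132H (0.5 ug/mL) preincubated 30 min with compound, then NADPH (0.016 mM) and alpha-KG (2 mM) added; 80 min at RT, pH 7.5. Remaining NADPH coupled via diaphorase/resazurin to fluorescence (540/590 nm); concentration-response curves normalized to no-enzyme control.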
# GLP1R inv ag: inverse agonists of human GLP-1 receptor. AID 624417. 410,000 compounds, 1.6% hits. P43220. Potency, µM (top dose mostly 38.3 µM), for inactives: at the top dose activity change, negative = inhibition, most hits filed as inhibitors. HEK293 GLP-1R CRE-luciferase, luminescence, 24 h; GLP-1R form is constitutively active; also: % is scaled to controls: 0 for no effect and ±100 for the full control effect; nearly all actives have a fitted effect of over 55% in size
#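 GLP-1R inverse agonism mode: basal reporter luminescence in engineered HEK293 cells measured after one day of compound exposure at 37 deg C, with a 12 min room-temperature detection step.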
# GLP-1R agonist: activates the human GLP-1 receptor; HEK293 GLP-1R CRE-luciferase, luminescence, 4-6 h; cells express a hypersensitive GLP-1R form; 380,000 compounds, 0.007% hits; Potency, µM (highest dose often 45.6 µM), for the others: at the top dose activation, hits mostly activators; also: % of control where 0% means no effect
# rTrxR1 inhibitor: inhibitors of rat thioredoxin reductase 1 | Potency, µM (series often up to 114 µM), inactives show at the top dose activity change, negative = inhibition, usual class: inhibitors | recombinant rTrxR1, NADPH fluorescence consumption, selenite substrate | 390,000 compounds, 1% hits | O89049; also: % is scaled to controls: 0 for no effect and ±100 for the full control effect; nearly all actives have a fitted effect of over 65% in size
#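 Rat TrxR1 (90 nM in the dispensed reagent) was pre-reduced with 400 uM NADPH for 5 min at room temperature, then incubated with compound for 15 min. After 400 uM selenite was added, NADPH fluorescence (Ex 340/Em 450 nm) was followed for 8 min.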
# TrxR1 substrate: rat thioredoxin reductase 1 substrate activity; O89049; purified TrxR1 substrate turnover, NADPH consumption readout; Potency, µM (highest dose often 114 µM), inactives show top-dose activity change, negative = substrate turnover; 390,000 compounds, 0.01% hits; also: % is scaled to controls: 0 for no effect and ±100 for the full control effect; nearly all actives have a fitted effect of over 50% in size
#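 Rat TrxR1, dispensed at 90 nM, was prereduced with 400 uM NADPH (final) for 5 min at ~22 deg C, then incubated with compound 15 min before 400 uM selenite. A first-read NADPH fluorescence drop versus no-compound background flagged substrates.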
# * marks the source's active call; other numbers are inactive results; ? = inconclusive; / = no result given; [ ] = remark or other dose. Sampled rows, rich in hits. Any-hit rate of the full collection: about 2.7%. Calls follow the shape of the dose curve; as a rule, active = well fitted curve in the direction sought with a large enough effect; inconclusive = small, poorly fitted or top-dose-only effect, or another doubt; inactive = no such curve, though single readings can be large; an effect the other way counts as inactive or inconclusive. Potency is read from the fitted curve at half-maximal effect.
SMILES,HEK293 tox,IDH1 R132H inh,GLP1R inv ag,GLP-1R agonist,rTrxR1 inhibitor,TrxR1 substrate
COc1ccc(CNc2nc(SCc3ccc(Cl)cc3)nc3ccccc23)cc1,3%,-13%,7%,/,8%[57.1 µM],0%[57.1 µM]
Cc1ccc(C)c(N2CCN(C(=O)c3cc(S(=O)(=O)N4CCCCC4)cn3C)CC2)c1,0%,15%,-11%,-3%,42%[57.1 µM],8%[57.1 µM]
CCCCCCc1ccc(C(=O)CCN(C)C)cc1,/,/,/,/,10µM*,-1%
O=C(CSc1nnc(SCc2ccccc2)s1)N/N=C/C=C\c1ccco1,0%,7%,-8%,0%,45µM*,-2%
CC1Nc2ncnc(N3CCN(c4ccccc4)CC3)c2N(Cc2ccccc2)C1=O (configuration not stated),8%,1%,-11%,-6%,1%,-4%
CCN(CCCNC(=O)c1ccc(Sc2ccc(Cl)cc2)c(NC(C)=O)c1)c1cccc(C)c1,4%,-4%,-3%,/,12%[57.1 µM],-1%[57.1 µM]
O=C(CCl)N1c2ccccc2OCC1c1ccccc1 (configuration not stated),-16%,-1%,-3%,-3%,2.2µM*,5%
Cn1ccc2cc(S(=O)(=O)N3CCCN(C(=O)Nc4ccc(Br)cc4)CC3)ccc21,-2%,-24%,?,0%,6%[57.1 µM],-5%[57.1 µM]
COc1ccccc1C(=O)NCc1nc2cccnc2n1Cc1ccc(F)cc1,-2%,-3%,1%,/,1%[57.1 µM],-7%[57.1 µM]
CCCCC[C@@H](C)N1C[C@@H](COCc2ccccc2)Oc2cc(N3CC[C@H](O)C3)ccc2S1(=O)=O,-2%,/,?,2%,/,/
Cc1ccc(OCCSc2nc3ccccc3n2CC(=O)NC(C)C)cc1,8%,9%,10%,/,0%,-3%
COc1ccc(NC(=O)c2cn(-c3ccccc3)nc2-c2ccc(C)cc2)cc1,1%,-3%,7.9µM*,/,11%,-4%
Cc1ccc(C(c2cccc(Br)c2)c2c(C)[nH]c3ccccc23)s1 (configuration not stated),0%,15%,10µM*,/,?,-4%
COc1ccc(NC(=O)COc2cccc3c2OC(C)(C)C3)cc1OC,2%,-7%,12%,14%,11%,2%
Cc1ccc([N+](=O)[O-])cc1NC(=O)CN(C(=O)c1ccccc1Cl)C1CCCCC1,-30%,-1%,10µM*,-12%,-8%,-6%
Cc1oc(-c2ccc(C(=O)Nc3ccc(F)cc3F)cc2)nc1COc1ccccc1,-4%,5%,1%,/,12%,-3%
COc1ccc(Cl)cc1NC(=O)CN(C(=O)c1ccco1)C1CCCCC1,4%,21%,10µM*,-3%,-2%,-12%
CCc1ccn2cc(-c3cc(-c4ccccc4)no3)nc2c1,-12%,0%,-74%,-3%,18%,6%
Cc1ccc(/C=C/C(=O)Nc2ccc(N(C)C)cc2)o1,-34%,4%,-15%,-8%,-15%,-7%
COCCN=C1Sc2nc3c(C)cccc3cc2CN1Cc1ccco1,-3%,2%,8.9µM*,3%,?,11%[57.1 µM]
C=CCN(C)CC/C=C1\c2ccccc2CSc2ccccc21,?,2%,?,0%,-5%[57.1 µM],-4%
Cc1ccc(S(=O)(=O)CCC(=O)OCC(=O)NC(=O)c2ccccc2)cc1,0%,-3%,6%,-7%,9%,4%
O=C(NCCc1ccccc1)c1cnc2sc(N3CCCCC3)nn2c1=O,2%,4%,2%,/,13%[57.1 µM],38%[57.1 µM]
COc1cc2nc(N3CCOCC3)nc(NC3CCN(C)CC3)c2cc1OC,/,/,/,/,-2%,190%
COc1cc(NC(=O)C2CCCCC2)c(OC)cc1NC(=O)CN1CCCCC1,?,0%,2.5µM*,16%,-1%,-12%
SMILES,HEK293 tox,IDH1 R132H inh,GLP1R inv ag,GLP-1R agonist,rTrxR1 inhibitor,TrxR1 substrate
COc1ccccc1-c1ccnc2c(-c3ccc(Br)cc3)c(C)nn12,4%,-1%,10%,1%,12%[11.4 µM],12%[11.4 µM]
c1ccc2c(c1)OC(CCCN1CCCCC1)c1ccccc1S2 (configuration not stated),-17%,-6%,7.9µM*,0%,-5%[57.1 µM],2%
CCOC(=O)c1c(C)n(C(=O)c2ccco2)c(=O)n1C(=O)c1ccco1,0%,-1%,0%,-2%,40µM*,-4%
COC(=O)C1(C(=O)OC)C[C@H](/C=C/c2ccccc2)N(Cc2ccccc2OC)[C@@H]1c1cccs1,32%,/,10µM*,/,/,/
Cc1ccc(C)c(S(=O)(=O)NCC(c2ccco2)N2CCc3ccccc3C2)c1 (configuration not stated),-14%,-9%,11µM*,10%,6%[57.1 µM],2%[57.1 µM]
CCCC(c1nnnn1CCOC)N1CCN(c2nc3ccccc3s2)CC1 (configuration not stated),21%,-1%,-1%,9%,14%[57.1 µM],6%[57.1 µM]
COc1ccc(-n2c(/C=C/c3cc(OC)c(OC)cc3OC)nc3cc4ccccc4cc3c2=O)cc1Cl,9%,-11%,2%,/,8%[57.1 µM],-5%[57.1 µM]
N/C(Cc1ccc(Cl)cc1)=N\OC(=O)c1ccc2ccccc2c1,?,-1%,7.9µM*,?,-5%,0%
CC1(C)CC(=O)C2=C(C1)NC(Nc1nc3ccccc3o1)=NC2c1cccc(F)c1 (configuration not stated),/,/,/,/,9%,6%
CCOC(=O)C1CN(S(=O)(=O)c2ccc(C)cc2)c2ccccc2O1 (configuration not stated),0%,17%,6%,9%,3.2µM*,-5%
